Assay outcomes (PubChem)
An excerpt weighted towards active compounds, which were near 7.9% of everything screened.
HCMV antiviral: qHTS Assay for inhibitors of the human cytomegalovirus (HCMV); HFF cells, HCMV-luciferase reporter, 72 h; stronger effect = lower value; activity change, negative = inhibition, % at 57.5 µM; 410,000 compounds, 4.5% hits; AID 1259415, 2018; in the data active means activity change below about -60%; inconclusive means no clear call, values can overlap the other calls; inactive means above about -39%
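Compounds were evaluated in HFFs infected with an HCMV luciferase reporter virus (MOI 1 PFU/cell). Luciferase in lysates collected 72 h post infection served as the replication measure.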
LASV entry inh: qHTS for Inhibitors of binding or entry into cells for Lassa Virus | Lassa virus pseudotype entry inhibition, cell reporter | Potency, µM (highest dose often 37.9 µM), for inactives: at the top dose activity change, negative = inhibition, most hits filed as inhibitors | 300,000 compounds, 1.2% hits; calls by dose curve; tested in HEK293 cells; further: potency means the concentration at half of the fitted maximal effect; nearly all actives have a fitted effect of over 50% in size
Marburg entry inh: qHTS for inhibitors of binding or entry into cells for Marburg Virus. Marburg virus pseudotyped entry inhibition, cell reporter. Potency, µM (highest dose often 37.8 µM), for inactives: at the highest dose activity change, negative = inhibition, actives largely listed as inhibitors. 300,000 compounds, 1.8% hits; calls by dose curve; tested in HEK293 cells; further: potency means the concentration at half of the fitted maximal effect
FMDV antiviral: High Throughput Screening for Foot and Mouth Disease Virus Antivirals | FMDV antiviral cell-based qHTS | Potency, µM (top dose mostly 57.9 µM), for inactives: top-dose activity change, negative = inhibition, most hits filed as inhibitors | 410,000 compounds, 1.2% hits; calls by dose curve; tested in HEK293T cells; further: read-out not given here; potency means the concentration at half of the fitted maximal effect; nearly all actives have a fitted effect of over 45% in size
HCV inh: qHTS Assay for Inhibitors of Hepatitis C Virus (HCV); Huh7.5.1 HCVcc-Cre infection, luciferase reporter, 44 h; Potency, µM (titrated, usually from 41.8 µM), for the others: at the top dose activity change, negative = inhibition, usual class: inhibitors; 340,000 compounds, 3.4% hits; active means well fitted inhibition curve with a large enough effect; inconclusive means small, poorly fitted or top-dose-only effect, or another doubt; inactive means no such curve, though single readings can be large or run the other way; further: potency means the concentration at half of the fitted maximal effect
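Infectious HCVcc-Cre (~0.5 moi) was added to cells just after compound, with cells seeded 4 h earlier at 1,000 per well. Luciferase activity after 44 h culture reported infection; substrate was incubated 15 min at room temperature before reading.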
Starred values were filed as active, the others as inactive; ? = inconclusive; . = not tested or not shown; + = active, no number; [ ] = remark or other dose. On the % scale 0 is the no-effect control and ±100 the full control effect.

SMILES | HCMV antiviral | LASV entry inh | Marburg entry inh | FMDV antiviral | HCV inh
N/C(=N\OC(=O)c1cccc2ccccc12)c1cccnc1 | 191.4 | -14.9% | ? | 52.1% | 11.2µM*
CCOC(=O)c1cnc(Nc2nc3ccccc3o2)nc1CSc1nnc(C)s1 | 52.7 | ? | ? | 16.2% | -16.8%
Cc1ccccc1C(=O)Nc1cccc(C(=O)OCc2cc(=O)n3nc(C4CC4)sc3n2)c1 | -0.5 | 15.1%[46.1 µM] | . | ? | .
CN1c2ccccc2C(C)(C)C12CC(c1cccc(S(=O)(=O)N3CCCC3)c1)=NO2 (configuration not stated) | -71.8* | 0.517µM* | 0.461µM* | -24.1% | ?
COc1ccc(N2CC(NC(=O)/C=C\c3ccccc3)CC2=O)cc1 (configuration not stated) | 8.8 | -10.0%[46.1 µM] | . | -5.2% | .
CCN(CC)c1ccc(/C=N/NC(=O)CNC(=O)C2COc3ccccc3O2)c(O)c1 (configuration not stated) | -96.9* | 11.2µM* | 4.47µM* | -6.6% | 11.2µM*
CCCCC(CC)CNC(=O)CCCCCn1c(=O)[nH]c2ccsc2c1=O (configuration not stated) | -22.7 | 17.8%[46.1 µM] | -24.5%[46.1 µM] | -8.4% | .
COc1cc(NC(=O)c2ccc(C)cc2C)ccc1NC(=O)c1cc2ccccc2o1 | -81.8* | . | . | -30.5% | ?
COc1ccc(NC(=O)Cc2ccc(Cl)cc2)cc1NC(=O)c1ccco1 | -85.9* | -25.7% | -0.1% | -25.6% | 10µM*
CC(=O)Nc1ccc(NC(=O)C2(c3cccs3)CCOCC2)cc1 | + | ? | . | -6.5% | .
COc1cc(CNc2ccc(S(N)(=O)=O)cc2)ccc1OCC(=O)NC1CCCCC1 | -19.0 | -3.4% | -23.7%[46.1 µM] | ? | -24.4%
CCOc1ccc(C2C(=O)N(C3CCCCCC3)CC(=O)N2CCc2ccc(Cl)cc2)cc1OC (configuration not stated) | ? | ? | . | 0.0% | .
CC(C)C1=Nc2nc(N)nn2C(=O)C1 | . | . | 4.4% | . | .
CCOc1ccc(NC(=O)CN2C(=O)CSC2=O)cc1 | 48.0 | -64.3%[46.1 µM] | ? | -25.4% | -2.2%
Cc1ccc(C)c(CN2C(=O)c3ccccc3S(=O)(=O)c3ccc(C(=O)N4CCN(c5ccccc5)CC4)cc32)c1 | ? | -0.1%[46.1 µM] | -16.9%[46.1 µM] | 1.5% | .
Cc1ccc(CNC(=O)CCN2C(=O)COc3ccc(C)cc32)cc1 | ? | 14.8%[46.1 µM] | 2.3%[46.1 µM] | -11.2% | .
Cc1ccc(NC(=O)ON=C2CCCC2)cc1 | -5.8 | 1.41µM* | 10µM* | -4.9% | 3.3%
CC(NC(=O)C1CCOCC1)c1nnc2n1CCN(Cc1cc3c(cc1Cl)OCO3)CC2 (configuration not stated) | . | . | . | -11.9% | .
Oc1c(CN2CCN(c3ccccn3)CC2)cc(Cl)c2cccnc12 | . | 12.6µM* | 7.08µM* | ? | 5.01µM*
CNC(=S)N1CCN(c2nc3ccccc3s2)CC1 | -29.3 | . | 22.0%[46.1 µM] | 34.6% | 4.2%
COC(=O)c1ccccc1-c1ccc(/C=N/Nc2nc(N3CCCC3)nc(N3CCCC3)n2)o1 | -7.2 | ? | ? | 22.4µM* | 11.2µM*
COc1ccc(C2CC(=O)c3c([nH]c(C(=O)OC4CCCC4)c3C)C2)cc1OC (configuration not stated) | -3.3 | 3.2%[46.1 µM] | ? | -28.5% | .
O=C(c1cscn1)N1CCOc2ccc(CN3CCC(Oc4cccnc4)CC3)cc2C1 | . | . | . | -14.9% | .
COc1ccc2[nH]cc(CCNc3ncncc3-c3ccccc3Cl)c2c1 | . | . | . | 35.5µM* | .
O=C(CCC(=O)N1CCN(c2ccccc2F)CC1)N1CCN(c2ccc(F)cc2)CC1 | -62.3* | ? | -2.2% | 22.4µM* | ?
SMILES | HCMV antiviral | LASV entry inh | Marburg entry inh | FMDV antiviral | HCV inh
Cc1cc2cc(C(c3nnnn3C3CCCC3)N(Cc3cccnc3)Cc3ccco3)c(=O)[nH]c2cc1C (configuration not stated) | -66.5* | ? | 4.11µM* | ? | -8.0%
C/C(CC(=O)Nc1ccccn1)=N\NC(=O)c1ccccc1O | -91.2* | ? | ? | 29.0% | 7.08µM*
CCCCc1nn2c(=O)cc(COC(=O)c3cccs3)nc2s1 | 1.7 | ? | . | 31.7% | .
CCOc1cc(CNCCCN2CCOCC2)cc(Br)c1OCc1ccccc1Cl | ? | ? | ? | -28.6% | 3.55µM*
O=C(Nc1nc(-c2ccc(Cl)cc2)cs1)c1cccnc1 | 11.7 | -0.7% | -14.9% | -11.0% | -0.4%
CCN(c1cccc(C)c1)S(=O)(=O)c1ccc2c(c1)N(C(C)=O)CCS2 | -69.6* | ? | ? | -16.0% | 11.2µM*
COc1ccccc1CNC(=O)C1CCN(S(=O)(=O)c2ccc3c(c2)CCCN3C(C)=O)CC1 | -7.6 | -0.4%[46.1 µM] | . | -21.8% | .
C/C(=N\NC(=O)c1cccc2ccccc12)c1ccccn1 | -96.2* | 7.94µM* | ? | -6.0% | 5.01µM*
O=[N+]([O-])c1cc(/C=N/NC(=S)Nc2ccccc2Cl)ccc1Cl | 13.5 | ? | 8.91µM* | -17.8% | ?
